BioA inh – inhibitors of Mycobacterium tuberculosis BioA enzyme; actives 0.096% (n = 360,000); inhibition, % at 9.99 µM; purified M. tuberculosis BioA enzyme, plate reader; in the data active means inhibition above about 40%; inconclusive means no clear call, values can overlap the other calls
BH1578 lux ind – induces V. cholerae light production without autoinducers | actives 0.16% (n = 350,000) | AID 588436 | V. cholerae BH1578 lux reporter, luminescence, 6 h | activation, % at 18.7 µM; in the data active means activation mostly above about 9.7%, no sharp cut-off; inconclusive means no clear call, values can overlap the other calls; inactive means mostly below about 3.7%
Yp Topo-I inh – Y. pestis Topo-I inhibition via cleavage products; Y. pestis Topo-I cleavage product accumulation, plate reader; activity, % at 10 µM; actives 0.064% (n = 360,000); in the data active means activity above about 50%, passing the limit was not always enough; inconclusive means no clear call, values can overlap the other calls
VHR inh abs – blocks human VHR1 dual specificity phosphatase; P51452; recombinant VHR phosphatase, pNPP absorbance; inhibition, % at 13.3 µM; actives 0.52% (n = 290,000); in the data active means inhibition above about 50%
Target sequence (P51452 whole entry, looked up): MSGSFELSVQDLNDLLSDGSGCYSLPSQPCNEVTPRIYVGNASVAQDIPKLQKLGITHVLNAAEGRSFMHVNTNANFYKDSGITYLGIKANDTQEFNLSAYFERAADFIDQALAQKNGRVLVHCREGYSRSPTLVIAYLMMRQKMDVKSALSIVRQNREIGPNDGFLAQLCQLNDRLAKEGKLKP
PfHsp40 yeast – compounds rescuing yeast from Plasmodium falciparum HSP40 toxicity; S. cerevisiae expressing PfHsp40, growth rescue, ATP luminescence; growth rescue, % at 12.5 µM; actives 0.68% (n = 340,000); AID 504582; in the data active means growth rescue above about 28%, passing the limit was not always enough; inconclusive means no clear call, values can overlap the other calls;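 further: yeast W303a lacking pdr1 and pdr3 grown in galactose medium; growth measured after three days at 30 °C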
TcdB GH inh – inhibitors of Clostridioides difficile toxin B glycohydrolase; actives 0.24% (n = 350,000); TcdB glycohydrolase enzymatic assay, plate reader; inhibition, % at 9.99 µM; in the data active means inhibition above about 10%
Active calls of the source: *; i = inactive; ? = inconclusive; . = no result given; ! = a repeat was not active. Most compounds without a hit are left out; they make up all but 1.2% or so of the library.

SMILES	BioA inh	BH1578 lux ind	Yp Topo-I inh	VHR inh abs	PfHsp40 yeast	TcdB GH inh
Cc1cc(NC(=O)COC(=O)c2c(C)noc2C)ccc1Br	1	0	7	14	1	1
CCOC(=O)C1CCN(C2CC(=O)N(c3cccc(Cl)c3)C2=O)CC1 (stereo not drawn)	1	-2	-2	26	176*	0
CCN1[C@H](C(=O)NCc2ccccc2)[C@@H](CO)[C@@H]2Cn3c(ccc(-c4ccncc4)c3=O)[C@@H]21	-1	.	.	.	.	2
Fc1cccc(NC(=S)NNc2c3ccccc3nc3ccccc23)c1	.	i	-8	-2	6	20*
Cc1cc(C(=O)NNC(=O)COc2ccccc2Cl)n[nH]1	0	0	-3	51*	0	2
CC(C)CN1C(=O)C(NC(=O)C2CC2)(C(F)(F)F)C2=C1CC(C)(C)CC2=O (stereo not drawn)	-2	-1	-8	0	-1	0
CCOc1cc(S(=O)(=O)NC2CC(C)(C)NC(C)(C)C2)ccc1Cl	0	2	-9	.	123*	1
Cc1nc2ccccc2n1CC(O)Cn1c2ccccc2c2ccccc21 (stereo not drawn)	0	13	16	24	0	-1
Cc1ccc(NC(=O)c2cc(N3C(=O)C=CC3=O)ccc2Cl)cc1C	-1	1	-2	-10	294*	.
COc1cc(OC)cc(C(=O)NC(=S)NNC(=O)[C@H]2C[C@@H]2c2ccccc2)c1	1	i	-7	27	11	3
CC(C)=CC(=O)Nc1nnc(-c2cccnc2)s1	-2	i	-7	53*	-1	.
N#CCc1ccc(C(=O)c2ccccc2F)s1	0	25*	-5	5	-1	.
CC1(C)Cc2c(sc3[nH]c(=S)[nH]c(=O)c23)CO1	0	i	-1	22	0	5
CCc1ccccc1NC1=NCC(=O)N1C1CCCC1	.	i	-1	53*	0	0
CS(=O)(=O)N1CCN(C(=O)c2ccncc2)CC1	0	i	-5	14	2	.
O=[N+]([O-])c1ccc2c(c1)Cc1cc(O)ccc1-2	.	i	-33	.	51*	8
COc1cc(-c2ccc3c(=O)c4ccccc4sc3c2)cc(OC)c1OC	-2	i	1	.	0	-1
S=c1[nH]nc(-c2cc(-c3ccccc3)n[nH]2)n1/N=C/c1cccc(Cl)c1	.	-1	10	50*	5	2
CCCCCCOC(=O)CCc1c(C)nc(N)[nH]c1=O	1	i	0	52*	-1	.
C[C@@H]1CN([C@H](C)CO)C(=O)CCCn2cc(nn2)CO[C@H]1CN(C)CC1CCCCC1	0	.	.	.	.	-1
N#Cc1cccc(NC(=O)COC(=O)CCc2ccc(S(=O)(=O)N3CCOCC3)cc2)c1	-1	i	-5	.	0	1
CCCCn1c(N)c(N(CC)C(=O)c2cccs2)c(=O)[nH]c1=O	-2	i	-2	.	-2	11*
Cc1ccc(N/C=C(\C#N)S(=O)(=O)c2ccccc2)cc1	-1	1	10	18	0	-1
COc1ccc(-c2cc3nc(-c4ccccc4)cc(N4CCCC(O)C4)n3n2)cc1 (stereo not drawn)	.	0	17	12	66*	1
COc1cccc(OC)c1C(=O)OCC(=O)Nc1cccnc1Cl	.	-2	0	6	58*	-5
SMILES	BioA inh	BH1578 lux ind	Yp Topo-I inh	VHR inh abs	PfHsp40 yeast	TcdB GH inh
Cc1onc(-c2ccccc2Cl)c1C(=O)NCc1ccccc1	1	i	8	16	0	1
CC1=NN(c2ccc(C)c(C)c2)C(=O)C1C(c1cccc(O)c1)C1C(=O)N(c2ccc(C)c(C)c2)N=C1C (stereo not drawn)	-2	0	-8	54*	-2	.
CN(C)c1ccc(-c2ccc3oc(-c4ccsc4)cc(=O)c3c2)cn1	1	-1	-2	.	0	0
Cc1ccccc1N=Nc1ccc(O)c2ncccc12	-2	-1	1	4	-1	1
Cc1nc2sc(C(c3ccco3)N3CCN(c4ccccc4F)CC3)c(O)n2n1 (stereo not drawn)	1	i	4	50	0	.
Cc1cc(N/N=C/c2ccc(O)cc2)c2cccc(C)c2n1	-1	-1	-36	12	-1	11*
Cc1ccccc1S(=O)(=O)N[C@H]1CC[C@@H](CCn2cc(-c3ccc(F)cc3)nn2)O[C@H]1CO	1	.	.	.	.	1
CC1CN(C2CCCCC2)C(=S)NC1=O (stereo not drawn)	-1	39*	-5	.	1	0
Nc1nonc1C(=O)NCCN=Cc1cc(Cc2ccccc2)cc(Br)c1O	.	i	5	29	702*	.
C/C(=N\NC(=O)c1cccnc1)c1ccccc1	4	-2	-4	59*	-1	-4
Cc1noc(C)c1S(=O)(=O)Nc1ccc(C(=O)NC2CCCCC2C)cc1 (stereo not drawn)	6	i	6	18	2	.
COc1cc(/C=C2\SC(=S)N(CC(=O)Nc3ccc(O)cc3)C2=O)cc(OC)c1OC	.	i	-5	56*	0	0
OC(Cn1c2ccccc2c2ccccc21)C[n+]1cccc2ccccc21 (stereo not drawn)	2	0	-7	57*	0	.
COc1cc(/C(C)=N/NC(=O)CSc2nnc(C)s2)ccc1O	2	0	3	13	5	11*
Cc1ccc(C)c(CSc2nnc([C@@H](N)C(C)C)o2)c1	2	i	90*	14	-1	.
S=C(NCCc1ccccc1)Nc1ccccc1Cl	2	4	6	1	0	.
O=[N+]([O-])c1ccc(/C=C/c2ccc3cccc(O)c3n2)cc1	-5	i	-2	30	0	-1
Nc1cc(=O)[nH]c(SCC(=O)Nc2ccccc2Sc2ccc(Cl)cc2)n1	.	0	2	22	0	10*
Cn1cncc1C#Cc1ccc2cc(CCCO)oc(=O)c2c1	-1	i	-5	.	-2	-1
C=CCN1CCc2c(cc(O)c(O)c2Cl)C(c2ccccc2)C1 (stereo not drawn)	1	0	8	-9	46*	4
Cc1cc2nnc(SCCCCN3C(=O)c4ccccc4C3=O)n2c2ccccc12	.	.	.	24	.	.
Cc1nc(N)nc(N)c1/C=C/C(C)(C)c1ccc(Cl)cc1	.	0	12	-11	151*	1
NC1=NC[C@H](c2ccccc2)N1CCCCC1CCCCC1	8	i	1	15	3	2
COc1ccccc1NC(=O)N[C@H]1C=C[C@@H](CC(=O)N[C@H](C)c2ccccc2)O[C@@H]1CO	0	.	.	.	.	-1
CSc1ncccc1C(=O)N1CCN(S(=O)(=O)c2ccccc2)CC1	0	0	4	58*	0	1
